Hit rate of the full screen: of about 360,000 compounds, about 3,600 (1%) were called active.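 Rule for the calls: active = compounds whose plate-normalised and pattern-corrected inhibition of the luciferase reporter signal at the single screening dose is 50% or more; inactive = the rest.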 For the sample, actives were picked, then their nearest neighbours and some compounds at random.
assay: inhibitors of TROY-driven NF-kB signaling, primary screen, Q293 LMP1-TROYcd cells, NF-kB luciferase, uHTS (AID 1347056); details: Q293 LMP1-TROYcd NF-kB luciferase reporter, 4 h; at 10 µM; hits give high values

inhibition, active:
Cc1cccc(-n2ncc(Cl)c(Cl)c2=O)c1 72.5%
COc1ccc(/C=N/Nc2ncnc3sc4c(c23)CCCC4)cc1O 82.7%
CC(=O)Nc1cccc(-c2cc(NC=O)c3ncc(-c4ccc(F)c(Cl)c4)n3c2)c1 83.1%
COc1ccc(N2CCN(CCCNC(=O)C3CCN(S(=O)(=O)N4CCOCC4)CC3)CC2)cc1 91.5%
CC1(C)CC(N2CCN(C(c3ccccc3)c3ccccc3)CC2)=CC(=[N+]2CCCCC2)C1 58.6%
COc1cccc(/C=C(/CC(=O)Nc2ccc(N3CCOCC3)cc2)c2nc3ccccc3s2)c1 54.8%
C=CCN1CCN(C(=O)CCCc2ccccc2)CC1 73.6%
COc1ccc(-c2cc(C(F)(F)F)nc(S(C)(=O)=O)n2)cc1OC 55%
CC(C)c1ccccc1OCC(O)CN(CC(O)COc1cccc2ccccc12)C(C)C (configuration not stated) 65.6%
O=C(Nc1cc(C(F)(F)F)ccc1Cl)c1cc2nc3c(c(C(F)(F)F)n2n1)CCCC3 79%
O=C(CNC(=O)OCc1ccccc1)Oc1cc2oc(=O)cc(-c3ccccc3)c2cc1Cl 50.4%
Cc1ccsc1C(=O)OCC(=O)c1cc(C)n(CC2CCCO2)c1C (configuration not stated) 78.8%

inhibition, inactive:
CCN(C(=O)CSc1nnnn1-c1ccccc1OC)C1CCS(=O)(=O)C1 (configuration not stated) -12.8%
CCOc1ccc(NC(=O)CCS(=O)(=O)c2ccc3c(c2)CCCN3C(=O)CC)cc1 21.6%
O=C(O)C1=C[C@H](c2cccs2)C[C@H](OCCCCO)O1 -7.03%
O=C(C1CCN(c2nnc(-n3cccc3)s2)CC1)N1CCc2ccccc2C1 22.4%
Cc1ccc2c(C)c(C(=O)N(C)CCC3CCCCO3)oc2c1C (configuration not stated) -35.3%
COc1cccc(NC(=O)C(Sc2nc3ccccc3c(=O)n2CC(C)C)c2ccccc2)c1 (configuration not stated) -17.8%
COCCCNC(=O)C1CCC(CNS(=O)(=O)c2ccc(OC)cc2)CC1 (configuration not stated) -8.61%
Cc1cccc(CNS(=O)(=O)c2ccc(-c3cnc(C4CC4)o3)cc2)c1 15.4%
Cc1ccnc(NC(=O)C(C)N2C(=O)c3ccccc3C2=O)c1 (configuration not stated) -1.82%
CCN1CCCC1CNC(=O)c1cc2cc(OC)c(OC)cc2[nH]1 (configuration not stated) -3.54%
COc1ccccc1/C=C/CN1CCC(CO)(Cc2ccccc2)CC1 -1.26%
O=C(CC1CCCCC1)NCc1ccc(F)cc1 -30.5%
Cc1ccc(S(=O)(=O)N2CCC3(CC2)OCCO3)c(C)c1 5.19%
CC(=O)N1CCN(S(=O)(=O)c2cccc(C(=O)NC3CCC(C)CC3)c2)CC1 (configuration not stated) 5.64%
O=C(O)C1C2C=CC(C2)C1C(=O)N1CCN(CCO)CC1 (configuration not stated) -8.15%
CCc1ccccc1NC(=O)CN(c1ccc(OC)cc1OC)S(=O)(=O)c1ccccc1[N+](=O)[O-] 1.82%
CCOC(=O)C(=Cc1ccccc1OC)C(=O)OCC 36.4%
CC(=O)Nc1ccc(NC(=O)CSC2=NS(=O)(=O)c3ccccc3N2)cc1 -4.58%
C=CCSc1nc2c(c(=O)[nH]1)C(C(C)C)C(C#N)=C(N)O2 (configuration not stated) 9.46%
COc1ccc(-c2cc(C(=O)N(C)Cc3ccc(OC)c(OC)c3OC)c3ccccc3n2)cc1OC 19.6%
Clc1ccc(-c2cccc3nccn23)cc1 -13.8%
O=C(Oc1ccc(-c2nnco2)cc1)c1ccc(F)c(S(=O)(=O)N2CCOCC2)c1 40.2%
O=C(Nc1ncccc1O)c1ccc(S(=O)(=O)N2CCCCCC2)cc1 -10.3%
Cc1ccccc1OCCC(=O)Nc1c(C)n(C)n(-c2ccccc2)c1=O 1.55%
CCCCc1c(-c2ccc(Cl)cc2)ncn1CCc1ccccc1OC 38.5%
Cc1ccc(OCC(=O)c2cc(C)n(Cc3ccco3)c2C)c([N+](=O)[O-])n1 -2.73%
Cc1nnc(SCCCCSc2nnc(C)c(=O)[nH]2)[nH]c1=O -7.01%
Cc1ccc(S(=O)(=O)N2CCCCC2)cc1NC(=O)CCNC(=O)c1ccccc1 -24.1%
CC(Sc1nncn1C)C(=O)Nc1ccccc1-c1ccccc1 (configuration not stated) -16.4%
Cc1noc(C)c1S(=O)(=O)N1CCCC(C(=O)Nc2nccs2)C1 (configuration not stated) -32.5%
COc1ccc(C(=O)OCC(=O)Nc2cccc(C(C)=O)c2)cc1OC 10.5%
O=C(NCc1ccccc1)c1onc(CSc2ccncc2)c1C(=O)NCc1ccccc1 -21.8%
CC(C)CN(C(=O)CN1CCN(S(=O)(=O)c2ccccc2)CC1)c1c(N)n(CC(C)C)c(=O)[nH]c1=O 3.32%
Cc1ccc(S(=O)(=O)N(C)CC(=O)OCC(=O)Nc2ccccc2)cc1 -10.3%
CCOC(=O)N1CCN(CC(=O)c2ccc3c(c2)CCN3)CC1 2.97%
O=C(c1noc2c1CCCC2)N1CCc2ccccc2C1 -14.7%
NC(=O)[C@H]1CC2(CC(c3cccc(NC(=O)[C@H]4CCC(=O)N4)c3)=NO2)CN1C(=O)c1ccccc1C(=O)c1ccccc1 (some centres not stated) -0.31%
Cn1c(=O)c2cc(S(=O)(=O)NCCC(=O)Nc3ccc(F)cc3F)ccc2n(C)c1=O -2.05%
CC1CN(C(=O)c2ccccc2NS(=O)(=O)c2cccc([N+](=O)[O-])c2)CC(C)O1 (configuration not stated) 8.71%
NC1=CC(=O)C(=O)c2cccnc21 -15.9%
CCCNC(=O)c1c(Cl)cnn1-c1ccc(C)cc1 -51.1%
COCCn1c(C)cc(C(=O)COC(=O)CNC(=O)c2ccco2)c1C -1.63%
NS(=O)(=O)c1cccc(NC(=O)COC(=O)c2cc([N+](=O)[O-])ccc2N2CCCC2)c1 -3.22%
CSc1ccccc1C(=O)Nc1cccc(C(C)=O)c1 8.76%
O=C(NC1CC1)c1ccc(-c2ccccc2)cc1 -40.9%

— PubChem BioAssay AID1347056 (Sanford-Burnham Center for Chemical Genomics, 2019)
